Hit rate of the full screen: of about 420,000 compounds, about 64,000 (15%) were called active. Not shown: some 27% with an inconclusive outcome. The list is a sample of the results. A number with no mark means an inactive call. The call rests on the fitted dose curve; in most records, active means well fitted inhibition curve with a large enough effect; inconclusive means small, poorly fitted or top-dose-only effect; inactive means flat fitted curve, though single readings scatter.
Experiment: qHTS for Inhibitors of human tyrosyl-DNA phosphodiesterase 1 (TDP1): qHTS in cells in absence of CPT; further: nearly all actives have a fitted effect of over 55% in size
Conditions: DT40 Tdp1-/- hTDP1 cells, no CPT, ATP luminescence, 48 h; activity change, negative = growth inhibition: at 46.2 µM (top of the series)
In short: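 A cellular qHTS used chicken DT40 cells lacking endogenous Tdp1 but carrying stably transfected human TDP1. Compounds were applied without camptothecin, and cell growth kinetics were judged by ATP-dependent luminescence after ≥48 hr.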
On the % scale 0 is the no-effect control and ±100 the full control effect; potency means the concentration at half of the fitted maximal effect.

Compound | activity change, negative = growth inhibition [%] | Potency
CCOC(=O)c1c(-n2cnnn2)sc(C)c1C | -3.42 | 
Cc1cc(NC(=O)COC(=O)COc2ccc(Cl)cc2C)c([N+](=O)[O-])cc1C | -40.4 | 
COC(C(=O)Nc1ccc(C(C)=O)cc1)c1ccccc1 (configuration not stated) | -5.81 | 
COc1cc(/C=N/NC(=O)c2cc(-c3ccccc3C)nc3ccccc23)cc(OC)c1O |  | 6.51 µM (active)
COc1ccccc1C(=O)OCC(=O)Nc1cccc(S(=O)(=O)NC2=NCCCCC2)c1 | -28.2 | 
CSc1ccccc1NC(=O)COC(=O)CCCOc1ccc(C)cc1 | -4.28 | 
COc1cc(-c2nnc(NC(=O)CS(=O)(=O)c3ccc(Cl)cc3)o2)cc(OC)c1OC | 4.37 | 
CCCn1c(N)c(C(=O)CSc2nnc(Cc3cccs3)n2C2CC2)c(=O)[nH]c1=O | -20.6 | 
O=C(COc1coc(CN2CCN(c3ccccc3F)CC2)cc1=O)N1CCc2ccccc21 | -1.46 | 
COc1ccc(S(=O)(=O)N2CCC(C(=O)NCCC(=O)NCCc3cccc(F)c3)CC2)cc1 | -27 | 
C=CCN(CC=C)S(=O)(=O)c1ccc(C(=O)Nc2nc3c(s2)CCc2ccccc2-3)cc1 |  | 10.3 µM (active)
COC(=O)[C@]1(Cc2ccccc2)N[C@H](CN(C)S(=O)(=O)c2ccc(OC(F)(F)F)cc2)[C@@H]2C(=O)N(C)C(=O)[C@@H]21 |  | 23.1 µM (active)
CC(C)(C)Nc1c(N)c(=O)oc2ccccc12 | -10.6 | 
CCOCC(=O)Nc1cc(OC)c(Cl)cc1OC | -4.91 | 
Cc1oc2c(c1C(=O)Nc1ccc(F)c(F)c1)C1=NCCN1C=N2 | -28.4 | 
CN1C(=O)c2ccc(C(=O)Nc3ccc(Br)cn3)cc2C1=O | 12.5 | 
Cc1ccc(OCCC(=O)Nc2ccc(S(=O)(=O)Nc3nccs3)cc2)cc1 | 22.2 | 
Cc1cc(C(=O)Nc2nnc(C3CC3)s2)c(C)s1 | 14.9 | 
CC1CCCCC12NC(=O)N(CC(=O)OCC(=O)NCc1ccc(F)cc1)C2=O (configuration not stated) | 13 | 

Compound | activity change, negative = growth inhibition [%] | Potency
CNC(=S)Nc1ccc([N+](=O)[O-])cc1 | -24.8 | 
COc1ccc(C2(CNC(=O)Cc3ccc(OC)c(OC)c3)CCCC2)cc1 |  | 20.6 µM (active)
C/C(=N\NC(=O)CCn1nc(C)cc1C)C(C)(C)C | -4.5 | 
CN(Cc1ccccc1)C(=O)CCNC(=O)Cn1cnc2ccccc2c1=O | -15.3 | 
O=C(Nc1nnc(-c2ccccc2)o1)c1cccc(S(=O)(=O)N2CCOCC2)c1 |  | 16.4 µM (active)
CC(C)(CNC(=O)Cc1ccc(Cl)cc1Cl)N1CCOCC1 | 3.47 | 
CCNc1nc(-c2cc3ccccc3o2)cs1 | -28.7 | 
Cc1cc(C(=O)Nc2c(C)nn(Cc3ccccc3)c2C)on1 | 3.16 | 
O=C1C(=O)N(CCCN2CCOCC2)C(c2ccc([N+](=O)[O-])cc2)/C1=C(\O)c1ccc2c(c1)OCCO2 (configuration not stated) | 4.62 | 
CC(=O)c1cccc(NC(=O)c2ccncc2)c1 | -20.5 | 
CCOC(=O)CSc1nnc(CNC(=O)c2cccs2)n1-c1ccccc1 | 3.51 | 
CCCCC(=O)N1CC2(C)CN(C(=O)CCCC)CC(C)(C1)C2=O | -2.18 | 
CC(=O)Nc1ccc2c3c(ccc([N+](=O)[O-])c13)CC2 | 1.18 | 
Cc1ccc(S(=O)(=O)N2CCOCC2)cc1C(=O)NCc1ccc(F)cc1 | -15.7 | 
Cc1ccccc1-c1nc(NC(C)C)nc2cc(-c3ccccc3)sc12 |  | 20.6 µM (active)
O=c1[nH]c2cccnc2n1-c1ccc([N+](=O)[O-])cc1 | 28.4 | 
c1ccc2nc(C3=NCCN3)cnc2c1 | -5.64 | 
CCOC(=O)c1cnc2sccn2c1=O | 1.28 | 
